High-throughput results from PubChem BioAssay.
MBD2 inh: MBD2-methylated oligo binding inhibition. Q9UBB5. TR-FRET, MBD2 binding to methylated oligonucleotide. inhibition, % at 4.4 µM. 370,000 compounds, 0.31% hits. AID 686964; in the data active = inhibition above about 13%
Target sequence (Q9UBB5 whole entry, looked up): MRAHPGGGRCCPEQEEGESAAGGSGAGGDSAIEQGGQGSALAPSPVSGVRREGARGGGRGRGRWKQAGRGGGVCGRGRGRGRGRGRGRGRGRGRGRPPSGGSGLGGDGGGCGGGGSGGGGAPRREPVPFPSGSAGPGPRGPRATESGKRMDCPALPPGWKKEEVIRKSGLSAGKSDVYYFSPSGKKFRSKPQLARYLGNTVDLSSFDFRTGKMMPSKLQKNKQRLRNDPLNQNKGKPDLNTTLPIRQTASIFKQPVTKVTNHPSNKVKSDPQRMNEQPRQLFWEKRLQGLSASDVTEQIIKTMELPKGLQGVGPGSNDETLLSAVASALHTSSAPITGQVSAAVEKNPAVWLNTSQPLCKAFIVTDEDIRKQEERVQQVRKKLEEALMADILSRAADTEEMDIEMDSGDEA
rCAG binder: molecules binding r(CAG) RNA repeats. inhibition, % at 3 µM. r(CAG) RNA repeat, TO-PRO-1 dye displacement fluorescence. AID 651821. 370,000 compounds, 1.3% hits;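 active = inhibition above the plate cutoff, the mean of all test compounds on that plate plus 3 SD, cut at about 35% in these data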;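 note: 0% = DMSO alone and 100% = 100 µM mitoxantrone as full dye displacement; higher means more dye released from RNA so lower well fluorescence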
UHRF1 MBD2 ctr: human UHRF1 methylated DNA binding inhibitors. UHRF1 binding to methylated oligo, TR-FRET. inhibition, % at 4.4 µM. 370,000 compounds, 0.75% hits. AID 687016; in the data active = inhibition above about 21%;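 note: UHRF1 SRA domain binding a hemimethylated CpG hairpin DNA probe; 0% = median of test compound wells and 100% = reference inhibitor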
PG9 Ab binder: binds the HIV-1 gp120 antibody PG9. TR-FRET gp120-PG9 antibody binding. inhibition, % at 6.7 µM. 360,000 compounds, 0.43% hits; in the data active = inhibition above about 8.5%
DNMT1 block: blocks human DNA methyltransferase DNMT1; AID 588458; P26358; 360,000 compounds, 0.83% hits; inhibition (reported as % activation of signal), % at 10 µM; DNMT1 molecular beacon, Hinp1I cleavage, fluorescence; in the data active = inhibition above about 50%
LEDGF integ inh: blocks HIV-1 LEDGF/p75-dependent DNA integration; TR-FRET IN-LEDGF/p75 DNA integration, Eu/Cy5; inhibition, % at 3.7 µM; 370,000 compounds, 0.64% hits; AID 743269;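 active = inhibition above the screen-wide mean plus 3 SD, cut at about 13% in these data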;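 note: signal is the Cy5 over europium emission ratio at 671 and 618 nm; 0% = plate median of compound wells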
DNMT1 interf DR: counter-screen for DNMT1 inhibitors: spectral interference, dose response; shares compounds with DNMT1 block; 200 tested, under 10 active; molecular beacon fluorescence; IC50, µM; call rule not given here
DNMT1 confirm: confirmation of human DNMT1 inhibitors; shares compounds with DNMT1 block; DNMT1 molecular beacon HinP1I cleavage, fluorescence; inhibition, % at 10 µM; 2,300 compounds, 8% hits; AID 602385;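 active = average inhibition of at least 30% in the single-concentration confirmation test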
Beacon interf: counter-screen for DNMT1 inhibitors: spectral interference | activation (fluorescence interference), % at 10 µM | DNMT1 molecular beacon spectral interference counterscreen, fluorescence 485/520 | shares compounds with DNMT1 block | AID 602387 | 2,300 compounds, 1% hits;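 active = activation of at least 30% at 10 µM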;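 note: DNMT1 catalytic domain with a HinP1I cleavage step and a FAM/dabcyl DNA beacon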
The depositor's hits bear a star. Sampled rows, rich in hits. Any-hit rate of the full collection: about 3.5%.

Screening O=C1CC(N2CCC(n3c(=O)[nH]c4ccccc43)CC2)C(=O)N1c1ccc(F)cc1 (stereo unspecified) returned MBD2 inh -2, rCAG binder -4, UHRF1 MBD2 ctr 5, PG9 Ab binder -2, DNMT1 block 61*, LEDGF integ inh 2, DNMT1 confirm 0 and Beacon interf 2.
Screening O=C(O)CCl returned MBD2 inh -3, rCAG binder 2, UHRF1 MBD2 ctr 0, PG9 Ab binder 2 and LEDGF integ inh -2.
Clc1ccc(-c2nc3ccc(Cl)cn3c2CN2CCOCC2)cc1 was read as MBD2 inh -3, rCAG binder 3, UHRF1 MBD2 ctr -1, PG9 Ab binder 0, DNMT1 block 73*, LEDGF integ inh 2, DNMT1 confirm 2 and Beacon interf 5.
C[C@]12CCC(OC(=O)CCC(=O)O)CC1=CCC1C2CC[C@]2(C)C(=O)CCC12 (stereo partly specified) was read as MBD2 inh 1, rCAG binder 4, UHRF1 MBD2 ctr 0, PG9 Ab binder -2, DNMT1 block 91*, LEDGF integ inh 4, DNMT1 confirm 4 and Beacon interf 4.
Screening O=c1[nH]c(=O)n(Cc2ccco2)c(O)c1/C=N/N1CCCCCC1 returned MBD2 inh -4, rCAG binder -1, UHRF1 MBD2 ctr -1, PG9 Ab binder -2, DNMT1 block 10 and LEDGF integ inh 1.
`O=C1NC(=S)N(C2CC2)C(=O)/C1=C/c1ccc2c(c1)CCN2CCCCl` gave MBD2 inh 1, rCAG binder 28, UHRF1 MBD2 ctr 2, PG9 Ab binder -4, DNMT1 block 87*, LEDGF integ inh 8, DNMT1 confirm 11 and Beacon interf 2.
`COc1ccc(Cn2c(N)c(C(=O)NCc3ccco3)c3nc4ccccc4nc32)cc1OC` gave MBD2 inh -4, rCAG binder 18, UHRF1 MBD2 ctr -10, PG9 Ab binder 2, DNMT1 block 87*, LEDGF integ inh 2, DNMT1 confirm 10 and Beacon interf 8.
CCCCCn1c(NC(=O)c2ccco2)c(C(=O)OCC)c2nc3ccccc3nc21 was read as DNMT1 block 46.
`CN1CCc2nc(SCc3cccc(Br)c3)c(C#N)cc2C1` gave MBD2 inh -9, rCAG binder 1, UHRF1 MBD2 ctr -2, PG9 Ab binder 1, DNMT1 block 70*, LEDGF integ inh 2, DNMT1 confirm 2 and Beacon interf 4.
Screening COc1ccc(C2(c3cccc(O)c3OC)CCN(C(C)=O)CC2)cc1O returned MBD2 inh 0, rCAG binder -1, UHRF1 MBD2 ctr 1, PG9 Ab binder -3, DNMT1 block 2 and LEDGF integ inh -1.
`CCN1C(=O)/C(=C/c2ccc3c(c2)CCN3CCCCl)C(=O)NC1=S` gave MBD2 inh -2, rCAG binder 21, UHRF1 MBD2 ctr -4, PG9 Ab binder -2, DNMT1 block 102*, LEDGF integ inh 3, DNMT1 confirm 14 and Beacon interf 6.
Screening O=S(=O)(c1ccc(Cl)cc1)N1Cc2ccc(Br)cc2-n2nncc2C1 returned MBD2 inh 1, rCAG binder 1, UHRF1 MBD2 ctr 3, PG9 Ab binder 0 and LEDGF integ inh -2.
Screening Cn1cc(C(=O)OCC(=O)NC2(C#N)CCCC2)c2ccccc21 returned MBD2 inh -3, rCAG binder 6, UHRF1 MBD2 ctr -1, PG9 Ab binder -1, DNMT1 block 6 and LEDGF integ inh -4.
Screening Cc1cc(/C=C2\C(=O)NC(=O)N(c3ccc(Cl)cc3)C2=O)c(C)n1-c1sc2c(c1C#N)CCCC2 returned MBD2 inh 9, rCAG binder 25, UHRF1 MBD2 ctr 19, PG9 Ab binder -2, DNMT1 block 79*, LEDGF integ inh 7, DNMT1 interf DR >99, DNMT1 confirm 32* and Beacon interf -4.
`Cc1cc(/C=C2\C(=O)NC(=O)N(c3ccc(F)cc3)C2=O)c(C)n1-c1ccc(C(=O)O)cc1` gave MBD2 inh 0, rCAG binder 2, UHRF1 MBD2 ctr -1, PG9 Ab binder -1, DNMT1 block 8 and LEDGF integ inh 4.
COCCOC(=O)c1c(N)n(Cc2ccco2)c2nc3ccccc3nc12 was read as MBD2 inh -9, rCAG binder 0, UHRF1 MBD2 ctr -9, PG9 Ab binder -1, DNMT1 block 66*, LEDGF integ inh 4, DNMT1 confirm 0 and Beacon interf 2.
Screening O=C(O)Cn1cc(/C=C2\C(=O)NC(=O)N(c3ccc(Cl)cc3)C2=O)c2ccccc21 returned MBD2 inh -4, rCAG binder 11, UHRF1 MBD2 ctr -3, PG9 Ab binder 0, DNMT1 block 67*, LEDGF integ inh 0, DNMT1 confirm 5 and Beacon interf 3.
`C=C1[C@@H](C)C2[C@H](Cc3ccccc3)NC(=O)[C@]23[C@H](OC(C)=O)/C=C/[C@@](C)(O)C(=O)[C@@H](C)C/C=C/[C@H]3[C@@H]1O` (stereo partly specified) gave MBD2 inh -3, rCAG binder -1, UHRF1 MBD2 ctr -1 and LEDGF integ inh 4.
For CCCNC(=O)N1[C@H]2CC[C@@H]1C(C(=O)OC)=C(c1cccc(C#N)c1)C2 the results were MBD2 inh -3, rCAG binder -1, UHRF1 MBD2 ctr 3, PG9 Ab binder 0, DNMT1 block 3 and LEDGF integ inh 1.
Screening CC(N)Cc1c[nH]c2ccc(O)cc12 (stereo unspecified) returned MBD2 inh 1, rCAG binder 2, UHRF1 MBD2 ctr -2, PG9 Ab binder 0, DNMT1 block 76*, LEDGF integ inh 4, DNMT1 confirm 1 and Beacon interf 3.
For O=C(CCc1nc(-c2ccccc2F)no1)N1CCC2(CC1)OCCO2 the results were MBD2 inh -6, rCAG binder -1, UHRF1 MBD2 ctr 4, PG9 Ab binder -1, DNMT1 block 58*, LEDGF integ inh 3, DNMT1 confirm 0 and Beacon interf 0.
For C[C@]12CC[C@H](OC(=O)CCC(=O)O)CC1=CCC1C2CC[C@@]2(C)C1CC[C@@H]2OC(=O)CCC(=O)O (stereo partly specified) the results were MBD2 inh 4, rCAG binder 29, UHRF1 MBD2 ctr 4, PG9 Ab binder 1, DNMT1 block 0 and LEDGF integ inh 1.
